Assay outcomes as filed in PubChem BioAssay.
FLuc counter: counter-screen for miR-21 project: firefly luciferase inhibitors or activators; AID 588342; purified FLuc, Km substrates, luminescence inhibition; P08659; 360,000 tested, 6.9% active; Potency, µM (series often up to 57.5 µM), for the others: top-dose activity change, negative = inhibition, hits mostly inhibitors;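 also: plate controls were vehicle for no effect and reference inhibitor for full effect; nearly all actives have a fitted effect of over 55% in size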
Target sequence (P08659 whole entry, looked up): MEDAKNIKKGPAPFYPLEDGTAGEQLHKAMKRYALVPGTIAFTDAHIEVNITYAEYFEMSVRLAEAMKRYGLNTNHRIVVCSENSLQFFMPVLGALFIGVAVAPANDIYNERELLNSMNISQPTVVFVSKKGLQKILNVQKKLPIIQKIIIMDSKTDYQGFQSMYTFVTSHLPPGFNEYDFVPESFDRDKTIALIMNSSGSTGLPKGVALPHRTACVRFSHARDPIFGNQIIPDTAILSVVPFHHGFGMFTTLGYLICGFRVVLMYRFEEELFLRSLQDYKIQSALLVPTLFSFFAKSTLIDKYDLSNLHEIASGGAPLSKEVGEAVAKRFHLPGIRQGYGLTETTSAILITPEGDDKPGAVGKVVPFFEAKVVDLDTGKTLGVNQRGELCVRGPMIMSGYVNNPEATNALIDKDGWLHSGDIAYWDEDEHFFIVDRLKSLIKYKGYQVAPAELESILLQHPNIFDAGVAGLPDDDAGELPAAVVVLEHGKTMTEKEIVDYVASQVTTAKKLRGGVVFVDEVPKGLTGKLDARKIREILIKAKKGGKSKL
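Purified P. pyralis luciferase (10nM final) with 10uM D-luciferin and 10uM ATP (Km levels) in 50mM Tris acetate pH 7.5, 10mM Mg acetate, 0.01% Tween-20, 0.05% BSA; qHTS 6-point titration, ~60 µM downward; luminescence read.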
ELG1 genotoxic: induces genotoxicity in HEK293T cells with luciferase-tagged ELG1; HEK293T ELG1-luciferase reporter, luminescence, 16 h; Potency, µM (titrated, usually from 46 µM), inactives show at the top dose activity change, positive = activation, most hits filed as activators; 330,000 tested, 1.3% active; AID 504466; also: % of control where 0% means no effect; nearly all actives have a fitted effect of over 60% in size
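After overnight (16 hr) compound treatment at 37 °C, ELG1-luciferase HEK293T cells were lysed with ONE-Glo; luminescence quantified 30 min later at room temperature.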
NPC1 prom act: NPC1 promoter activation. Huh7 NPC1 promoter luciferase reporter, 24 h. AID 485313. 320,000 tested, 2.4% active. Potency, µM (top dose mostly 9.22 µM), for inactives: at the highest dose activation, actives largely listed as activators; also: % of control where 0% means no effect; nearly all actives have a fitted effect of over 60% in size
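NPC1 promoter–luciferase Huh7 cells; 24 h compound; luminescence.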
SMN2 splice enh: SMN2 splice variant enhancement; HEK293 SMN2-luciferase splicing reporter, luminescence, 30-36 h; Potency, µM (highest dose often 46.1 µM), inactives show at the highest dose activity change, positive = activation, actives largely listed as activators; 210,000 tested, 2.8% active; AID 1458; also: % of control where 0% means no effect; nearly all actives have a fitted effect of over 55% in size
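HEK293 cells carry an SMN2 minigene-luciferase reporter in which exon 7 inclusion puts luciferase in frame. Cells were seeded at 2000 cells/well, attached for 10-12 hours, then exposed to compounds for 30-36 hours at 37C before ONE-Glo luminescence.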
Rab9 promoter act: activators of Rab9 promoter; Huh7 Rab9 promoter-luciferase reporter, luminescence, 24 h; Potency, µM (top dose mostly 9.22 µM), for the others: at the highest dose activation, negative = inhibition, hits mostly activators; AID 485297; 320,000 tested, 2.8% active; also: % of control where 0% means no effect; nearly all actives have a fitted effect of over 60% in size
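Promoter activation is measured as luciferase luminescence in Huh7 cells stably transfected with a Rab9 promoter–luciferase construct, following 24 h compound exposure at 37 °C and 10 min reagent incubation at ambient temperature.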
Luc counter: counter-screen: inhibitors of Kinase-Glo firefly luciferase; Kinase-Glo luciferase, ATP luminescence, 8 min; Potency, µM (doses to about 38.3 µM), for the others: top-dose activity change, negative = inhibition, hits mostly inhibitors; 200,000 tested, 0.28% active; also: % is scaled to controls: 0 for no effect and ±100 for the full control effect; nearly all actives have a fitted effect of over 60% in size
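Substrate mix (final 50 mM imidazole pH 7.2, 50 mM KCl, 7 mM MgCl2, 10 uM ATP, 0.01% Tween 20, 0.05% BSA) plus pin-tool compound, then Kinase-Glo detection mix; 8 min ambient, luminescence read.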
An asterisk follows results filed as active; ? = inconclusive; . = no result shown; [ ] = remark or other dose. Hits are enriched below; roughly 7.3% of the tested compounds scored in any of these assays. Calls follow the shape of the dose curve; as a rule, active = well fitted curve in the direction sought with a large enough effect; inconclusive = small, poorly fitted or top-dose-only effect, or another doubt; inactive = no such curve, though single readings can be large; an effect the other way counts as inactive or inconclusive. Potency is read from the fitted curve at half-maximal effect.

SMILES	FLuc counter	ELG1 genotoxic	NPC1 prom act	SMN2 splice enh	Rab9 promoter act	Luc counter
Cc1ccc(CNC(=O)C(C)n2c(=O)cc(-c3ccccc3)c3c(C)nn(C)c32)cc1 (configuration not stated)	-2.9%	.	.	.	.	.
CCCOc1cccc(C(=O)Nc2ccc3c(c2)OCCO3)c1	0.953µM*	2.31µM*	3.16µM*	.	?	.
CCCN(CCC)C(=O)Cn1c(=O)n(-c2ccc(CC)cc2)c(=O)c2ccc(C(=O)NCCc3ccccc3)cc21	0.5%	.	.	-4.9%	.	.
O=C(Nc1nnc(Cc2ccccc2)s1)c1cccs1	?	?	?	12.1%	1.78µM*	11.7%
Clc1ccc(N/N=C/c2ccncc2)cc1Cl	?	?	?	12.6µM*	?	-1.0%
Cc1ccc(-n2nc(C(=O)N(C)c3ccc(C)c(C)c3)c3c4ccccc4n(C)c3c2=O)cc1	-7.9%	.	.	-7.9%	.	.
O=C(O)c1cccc(Nc2nc(N3CCOCC3)nc(N3CCOCC3)n2)c1	3.0%	-6.5%	-4.7%	23.0%	-8.1%	0.7%
Cc1cc(C)cc(OC(=O)c2snnc2C)c1	-10.7%	.	.	.	.	.
COc1cccc(Nc2nnc(SCC(=O)N(CC(C)C)CC(C)C)s2)c1	10.7µM*	-10.7%	-2.5%	.	-14.8%	.
CN1CCN(C(=O)c2ccccc2-c2nc(-c3ccccc3)no2)CC1	?	18.1%	9.8%	-5.8%	13.5%	1.2%
O=C(N/N=C/C1CC=CCC1)c1cc2ccccc2cc1O (configuration not stated)	-81.6%	3.6%	-0.7%	18.9%	2.4%	-0.8%
COc1ccc(/C=N/Nc2nc(Nc3ccccc3)nc(N3CCCCC3)n2)c(OC)c1	6.75µM*	-1.7%	-2.4%	-21.5%	-2.6%	0.0%
O=C(Nc1nc2cc3c(cc2s1)OCO3)c1ccc(N2C(=O)CCC2=O)cc1	-9.9%	-1.6%	1.5%	.	9.0%	.
CCOC(=O)c1c(C)[nH]c(C(=O)CSc2nc(C)cc(C)n2)c1C	0.3%	-0.5%	-4.6%	-45.8%	1.9%	-2.6%
O=C(NCCc1csc(-c2cccnc2)n1)c1cccs1	?	-3.6%	-0.5%	-1.1%	1.9%	1.7%
CC(=O)c1ccc(NC(=O)Nc2ccc3c(c2)nc(C)n3C)cc1	19µM*	?	?	?	3.16µM*	-7.2%
O=C(Nc1nc2cc3c(cc2s1)OCO3)C1CC1	?	9.0%	?	.	27.5%	.
Cc1cc(SC(C)C(=O)Nc2ncc(Cl)cc2Cl)nc2ccccc12 (configuration not stated)	-11.5%	-5.1%	-1.7%	3.55µM*	-0.3%	3.9%
COCC(C)NC(=O)c1cc(-c2cccc(OC)c2)on1 (configuration not stated)	?	?	?	?	2.24µM*	-5.5%
Cn1c(=O)n(C)c2cc(/C=N/NC(=O)c3ccc(Cl)cc3)ccc21	-0.9%	4.6%	-4.9%	.	2.3%	.
Cc1ccc2nc(-c3ccccn3)cc(C(=O)N3CCN(c4ncccn4)CC3)c2c1	19µM*	-12.0%	-1.2%	13.1%	-1.4%	-0.2%
Cc1ccc2nc(CCc3ccc(N)cc3)[nH]c2c1	15.1µM*	?	2.82µM*	.	3.16µM*	.
O=c1c2ccccc2c(C=Nc2ccccc2O)c(O)n1-c1nccs1	-2.6%	-7.4%	1.7%	.	-3.6%	.
CC(C)CCNC(=O)CN1C(=O)CSc2ccc(S(=O)(=O)N3CCC(C)CC3)cc21	2.5%	.	.	.	.	.
CN1c2ccccc2C(=O)/C(=C\Nc2ccc(F)cc2F)S1(=O)=O	2.39µM*	0.2%	2.1%	.	-1.1%	.
SMILES	FLuc counter	ELG1 genotoxic	NPC1 prom act	SMN2 splice enh	Rab9 promoter act	Luc counter
COc1cc2c(cc1OC)-c1cc3nc4ccccc4nc3n1C(C)(C)C2	.	.	.	.	.	2.2%
CCn1cc2c(n1)-c1c(oc(C(=O)Nc3cccc(C(F)(F)F)c3)c1C)CC2	0.0%	.	.	.	.	.
CN1CCC[C@H]1CCNC(=O)c1c(-c2ccsc2)sc2ccccc12	.	0.0%	.	.	.	.
Cc1ccc2cc(/C=N/Nc3nc4ccccc4[nH]3)c(Cl)nc2c1	0.0849µM*	?	2.82µM*	5.01µM*	0.631µM*	6.31µM*
COc1ccc(N=CC2=C(O)CCCC2=O)cc1	?	?	1.3%	27.7%	14.5%	-8.4%
C=CCn1c(C)cc(C(=O)CSc2nc3ccccc3o2)c1C	1.9µM*	1.64µM*	0.631µM*	?	?	1.1%
CCN(CC)c1ccc(NC2=C(Cl)C(=O)c3ccccc3C2=O)cc1	12µM*	2.91µM*	-37.7%	-109.3%	-35.0%	?
C1=C(CCNc2ncnc3c2[nH]c2ccccc23)CCCC1	19µM*	5.8%	-28.3%	-42.9%	-33.4%	0.6%
Cc1ccc(NNS(=O)(=O)c2ccc(C)cc2)cc1	21.3µM*	2.1%	1.4%	-13.3%	-0.8%	-1.4%
O=C(NCCCN1CCCC1=O)c1cc(-c2ccc3c(c2)OCO3)nc2ccccc12	23.9µM*	-14.0%	-0.1%	-4.7%	-4.1%	-1.2%
COc1ccccc1CNC(=O)COCc1cc(-c2cccs2)on1	-15.4%	.	.	.	.	.
CCOc1ccc(C2C(C(=O)Nc3ccccc3C)=C(C)Nc3nnnn32)cc1 (configuration not stated)	0.3%	.	.	-4.4%	.	.
COC(=O)/C=C1\S/C(=N/N=C/c2ccccc2)NC1=O	6.01µM*	-0.1%	2.1%	5.7%	-2.7%	1.9%
Cc1ccc(C(=O)O)cc1S(=O)(=O)N1CCC(C(=O)O)CC1	1.1%	-0.7%	-0.2%	11.2µM*	-0.3%	3.6%
Cc1ccccc1-c1noc(-c2ccccc2F)n1	1.9µM*	6.51µM*	2.51µM*	?	2.24µM*	-21.1%
O=C(c1ccc2c(c1)OCO2)N1CCc2ccccc2C1	21.3µM*	?	?	?	24.3%	-9.2%
Nc1ccc(C(=O)OCCCc2nc3cc4ccccc4cc3[nH]2)cc1	15.1µM*	-1.5%	1.3%	.	18.6%	.
CC(C)C[C@@H](CC(=O)N[C@@H](CCCN)CC(=O)N[C@@H]1CCNC[C@H]1C(=O)N[C@H](CC(=O)N[C@@H](CCC(=O)O)CC(=O)O)Cc1c[nH]c2ccccc12)NC(=O)[C@@H]1CNCC[C@H]1N	.	.	.	15.4%	.	2.1%
CCN(CC)CCNC(=O)c1ccc(-c2nc(CS(=O)(=O)c3ccc(C)cc3)c(C)o2)cc1	0.2%	.	.	.	.	.
CCc1cc(C(=O)Nc2cnn(Cc3ccccc3C)c2)no1	23.9µM*	.	.	17.8µM*	.	.
COc1cc(OC)c(OC)cc1/C=N/Nc1nc2ccccc2[nH]1	-14.2%	1.3%	1.1%	.	8.8%	.
O=C(Nc1ccc(O)cc1)c1ccc2c(c1)C(=O)N(Cc1ccccc1)C2=O	2.3%	0.6%	-8.9%	.	-0.9%	.
COC(=O)c1cc2sccc2n1Cc1ccc(F)cc1Cl	-13.0%	.	.	0.5%	.	.
